Data from PubChem BioAssay (NCI).
Compounds without any hit were thinned out: in the full panel of roughly 79,000, 15% have a hit. A number with no mark means an inactive call. Active and inactive are the calls of the source. Rule as the data show it: active = growth inhibition above about 70%; inactive = the rest.

Columns and labels:
[1] = NCI Yeast Anticancer Drug Screen. Data for the rad50 strain (AID 155);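 also: 0% = growth of vehicle-only cultures of the same strain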; details: S. cerevisiae rad50 strain growth inhibition, stronger effect = higher value
Procedure, shortened: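 Cells are treated with compound, grown, and their growth is then scored against vehicle-only cultures of the same repair-deficient yeast strain.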

[2] = NCI Yeast Anticancer Drug Screen. Data for the mec2-1 strain (AID 157); details: S. cerevisiae mec2-1 strain, stronger effect = higher value
Procedure, shortened: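 Each compound was tested on mec2-1 yeast, a strain altered in DNA damage repair or cell cycle control. Growth inhibition is reported relative to vehicle.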

[3] = NCI Yeast Anticancer Drug Screen. Data for the sgs1 mgt1 strain (AID 161);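 also: 0% = growth of cultures given vehicle only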; details: S. cerevisiae sgs1 mgt1 strain, stronger effect = higher value
Procedure, shortened: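 Inhibition of yeast growth, normalised to vehicle-treated controls, is reported for a strain bearing genetic alterations in DNA damage repair.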

[4] = NCI Yeast Anticancer Drug Screen. Data for the cln2 rad14 strain (AID 165);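 also: 0% = growth equal to vehicle treated cultures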; details: S. cerevisiae cln2 rad14 strain, stronger effect = higher value
Procedure, shortened: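 Test compounds were added to cln2 rad14 yeast cultures; inhibition of growth was then determined by comparison with vehicle treatment.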

[5] = NCI Yeast Anticancer Drug Screen. Data for the bub3 strain (AID 167); details: S. cerevisiae bub3 mutant strain, stronger effect = higher value
Procedure, shortened: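 Part of a panel of yeast mutants defective in DNA damage repair or cell cycle regulation. Each strain is grown with compound, and inhibition is calculated relative to solvent-treated cultures.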

[6] = NCI Yeast Anticancer Drug Screen. Data for the mlh1 rad18 strain (AID 175); details: S. cerevisiae mlh1 rad18 strain growth inhibition, stronger effect = higher value
Procedure, shortened: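 Inhibition values reflect reduced growth of mutant yeast versus vehicle-treated controls following compound exposure; the mutations affect DNA damage repair.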

[7] = at 5.0 µM (retest, dose inferred, filed as 0.5)
[8] = at 50.0 µM (retest, dose inferred, filed as 5.0)

SMILES | growth inhibition [1, 7] | growth inhibition [1, 8] | growth inhibition ([1]; at 50.0 µM) | growth inhibition [2, 7] | growth inhibition [2, 8] | growth inhibition ([2]; at 50.0 µM) | growth inhibition [3, 7] | growth inhibition [3, 8] | growth inhibition ([3]; at 50.0 µM) | growth inhibition [4, 7] | growth inhibition [4, 8] | growth inhibition ([4]; at 50.0 µM) | growth inhibition [5, 7] | growth inhibition [5, 8] | growth inhibition ([5]; at 50.0 µM) | growth inhibition [6, 7] | growth inhibition [6, 8] | growth inhibition ([6]; at 50.0 µM)
COc1ccc(/C=C2/C(=O)N(C(=O)c3ccccc3O)N=C2C)cc1OC | 13% | 69% | 66.7% | -1% | 59% | 52.9% | 7% | 61% | 47.4% | 22% | 62% | 56.5% | 17% | 81% (active) | 76.5% (active) | 15% | 79% (active) | 54.6%
CCc1ccc2ccc3ccc(CC)nc3c2n1 | 74% (active) | 96% (active) | 96.9% (active) | 85% (active) | 94% (active) | 97.7% (active) | 86% (active) | 96% (active) | 97.8% (active) | 72% (active) | 91% (active) | 82.7% (active) | 95% (active) | 97% (active) | 95.3% (active) | 85% (active) | 96% (active) | 97.7% (active)
Nc1ccccc1C(=O)NCCc1c[nH]c2ccccc12 | 1% | 34% | 6.35% | -3% | 6% | 11.8% | 4% | 40% | 33.8% | -5% | 27% | 66.6% | -7% | 18% | 48.5% | 3% | 38% | 7%
O=C1CSC(Cc2nc3ccccc3[nH]2)=N1 | 30% | 79% (active) | 76.7% (active) | 26% | 79% (active) | 79.5% (active) | 44% | 87% (active) | 73% (active) | 36% | 55% | 69% | 22% | 71% (active) | 77.8% (active) | 48% | 90% (active) | 74.9% (active)
O=c1ccnc(Sc2ccc([N+](=O)[O-])cc2[N+](=O)[O-])[nH]1 | 16% | 94% (active) | 47.2% | 8% | 94% (active) | 54.6% | 2% | 87% (active) | 84% (active) | 1% | 74% (active) | 59.1% | -1% | 92% (active) | 52.5% | 2% | 93% (active) | 49.6%
CC1CCC(C(C)C)C(OC(=O)Nc2ccc(S(=O)(=O)N(C)C)cc2)C1 (stereo not given) | 25% | 82% (active) | 96% (active) | 18% | 92% (active) | 95.2% (active) | 46% | 83% (active) | 96% (active) | 8% | 82% (active) | 95.5% (active) | 29% | 90% (active) | 92.5% (active) | 32% | 88% (active) | 95.8% (active)
O=S(=O)(Nc1ccc(-c2ccc(Cl)cc2)cc1)c1ccccc1 | 68% | 97% (active) | 92.5% (active) | 58% | 99% (active) | 93.2% (active) | 75% (active) | -21% | 97.8% (active) | 19% | 90% (active) | 92.3% (active) | 38% | 98% (active) | 95.8% (active) | 95% (active) | 98% (active) | 95% (active)
O=C1/C(=C/c2cccc([N+](=O)[O-])c2)Sc2scc(-c3ccc([N+](=O)[O-])cc3)[n+]21 | 7% | 97% (active) | 85.2% (active) | -3% | 98% (active) | 62% | 6% | 97% (active) | 94.9% (active) | -15% | 97% (active) | 59.1% | -18% | 98% (active) | 93.1% (active) | 11% | 97% (active) | 93.8% (active)
Cc1ccc2nc(CC(=O)c3cccnc3)c(CC(=O)c3cccnc3)nc2c1 | 7% | 95% (active) | 76.3% (active) | 12% | 94% (active) | 63.2% | -1% | 87% (active) | 66.7% | 14% | 96% (active) | 76.3% (active) | 8% | 93% (active) | 60.7% | 1% | 91% (active) | 60.5%
C1CCC2[N-]CC3CCCCC3[N-]CC3CCCCC3[N-]CC3CCCCC3[N-]CC2C1.[Cl][Fe]([Cl])([Cl])[Cl].[Fe+6] (stereo not given) | 41% | 97% (active) | 96.3% (active) | 10% | 98% (active) | 98.5% (active) | 25% | 98% (active) | 98.5% (active) | 0% | 96% (active) | 96.8% (active) | -3% | 97% (active) | 97.5% (active) | 26% | 98% (active) | 97.7% (active)
